The text below walks through data of PubChem BioAssay (NCATS).

The target of assay [1] is Protein phosphatase 1D (Homo sapiens) (UniProt O15297). In words: RapidFire Mass Spectrometry qHTS Assay for Modulators of WT P53-Induced Phosphatase 1 (WIP1) (AID 1347424).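 Also: amount of dephosphorylated VEPPL-S-QETFS peptide product formed by WIP1.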 The note with it: WIP1 dephosphorylation of phosphopeptide, RapidFire MS; series mostly up to 63 µM. In a few lines:
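10 nM WIP1 preincubated with compounds 1 hr at room temperature in pH 7.5 Tris buffer with 30 mM MgCl2, 1 mM TCEP; 2 uM VEPPL-pS-QETFS phosphopeptide for 5 min, formic acid quench; dephosphorylated product quantified by RapidFire MS against labelled standard.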

Assay [2] has the same target. The experiment in a line: Rhodamine-PBP qHTS Assay for Modulators of WT P53-Induced Phosphatase 1 (WIP1) (AID 1347425). The note with it: recombinant WIP1, Rhodamine-PBP phosphate fluorescence, real-time; series mostly up to 57.5 µM. In a few lines:
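WIP1 (5 nM final) was preincubated with compound for 1 hour at room temperature. It then dephosphorylated 10 uM VEPPL-pS-QETFS peptide in Tris-HCl pH 7.5 with 30 mM MgCl2. Released Pi was detected by 10 uM Rh-PBP fluorescence (ex 525/em 598 nm) read at 1-min intervals for 11 min, as delta f1 - f0.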

The nature of assay [3]: Primary qHTS for inhibitors of La Crosse Virus (LACV) - induced cell death in SH-SY5Y cells (AID 1508616).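 Also: top concentration of the series differs between compounds; higher means more rescue of cells from virus-induced death.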 The following applies: SH-SY5Y LACV cytopathicity rescue, ATP luminescence, 6 d; series mostly up to 4.29 µM. Put shortly:
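SH-SY5Y cells (6000/well) plated 24 h, then given compounds by pin transfer and LACV at 0.01 MOI for 6 days at 37C. Viability measured by ATPLite luminescence, normalized to infected DMSO and uninfected DMSO.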

The nature of assay [4]: Primary qHTS for small molecule stabilizers of the endoplasmic reticulum resident proteome: Secreted ER Calcium Modulated Protein (SERCaMP) assay (AID 1508630). The note with it: SH-SY5Y GLuc-SERCaMP (Gaussia luciferase released on ER calcium loss) secretion, thapsigargin, luminescence; series mostly up to 38.4 µM. Put shortly:
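GLuc-SERCaMP-expressing SH-SY5Y cells, pretreated 16 h with compound, are challenged with thapsigargin to empty ER calcium stores; after 4 h, coelenterazine is added directly to the medium and luminescence is imaged.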

A short description of assay [5]: A High-Content qHTS Against Drug Library for the Identification of Small Molecules that Inhibit DYT1 Early Onset Primary Dystonia-Associated Cell Pathology (AID 1645839; calls by dose curve; also: potency is read from the fitted curve at half-maximal effect). The note with it: HEK293 Flp-In EGFP-delE TorsinA, punctate imaging, 48 h; series mostly up to 46.1 µM. In a few lines:
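Flp-In T-REx 293 cells with tetracycline-inducible EGFP-delE hTOR1A (WT EGFP-hTOR1A as reference), 800 cells/well; compound added with tetracycline, 48 h at 37 C. Fixed, permeabilized cells imaged; %pathology (punctate TorsinA) primary, cell count counterscreen.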

For assay [6], the target named is Calcium and integrin-binding protein 1 (Homo sapiens) (UniProt Q99828). In words: Primary qHTS for Identification of Calcium Integrin Binding Protein 1 (CIB1) Competitor (AID 1508620). Also: top concentration of the series differs between compounds. The note with it: CIB1-GST / FITC-alphaIIb peptide fluorescence polarization; series mostly up to 114 µM. In a few lines: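 Fluorescence polarization competition: GST-tagged CIB1 (1 uM final) preincubated with compound 15 min at room temperature, then FITC-labelled alphaIIb peptide (100 nM final) added. After 15 min at room temperature, polarization read at Ex 480/Em 540.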
Sequence of Calcium and integrin-binding protein 1 (Homo sapiens) (Q99828 whole entry, looked up): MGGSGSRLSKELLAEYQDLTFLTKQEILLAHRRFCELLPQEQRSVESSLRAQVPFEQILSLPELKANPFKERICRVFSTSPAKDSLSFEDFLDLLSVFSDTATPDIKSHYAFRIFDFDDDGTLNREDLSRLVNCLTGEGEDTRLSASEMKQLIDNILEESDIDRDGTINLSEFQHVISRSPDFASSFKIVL

Assay [7] has the same target. The experiment in a line: Confirmatory qHTS for Identification of Calcium Integrin Binding Protein 1 (CIB1) Competitor (AID 1508617). Also: nearly all actives have a fitted effect of over 65% in size. The note with it: CIB1 binding competition assay, biochemical qHTS; series mostly up to 114 µM. In a few lines:
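FP competition: CIB1-GST (1 uM final) in 5 mM HEPES pH 7.4, 125 mM NaCl, 5 mM CaCl2, 0.01% Tween20 preincubated 15 min RT with compounds (up to 114 uM), then FITC-alphaIIb peptide (100 nM), 15 min RT; Ex 480/Em 540.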

Each structure is given as a SMILES string. Inconclusive results are not listed. Activity calls are given as the source filed them. Unless noted, calls follow the shape of the dose curve; as a rule, active = well fitted curve in the direction sought with a large enough effect; inconclusive = small, poorly fitted or top-dose-only effect, or another doubt; inactive = no such curve, though single readings can be large; an effect the other way counts as inactive or inconclusive.

Sequence of Protein phosphatase 1D (Homo sapiens) (O15297 whole entry, looked up): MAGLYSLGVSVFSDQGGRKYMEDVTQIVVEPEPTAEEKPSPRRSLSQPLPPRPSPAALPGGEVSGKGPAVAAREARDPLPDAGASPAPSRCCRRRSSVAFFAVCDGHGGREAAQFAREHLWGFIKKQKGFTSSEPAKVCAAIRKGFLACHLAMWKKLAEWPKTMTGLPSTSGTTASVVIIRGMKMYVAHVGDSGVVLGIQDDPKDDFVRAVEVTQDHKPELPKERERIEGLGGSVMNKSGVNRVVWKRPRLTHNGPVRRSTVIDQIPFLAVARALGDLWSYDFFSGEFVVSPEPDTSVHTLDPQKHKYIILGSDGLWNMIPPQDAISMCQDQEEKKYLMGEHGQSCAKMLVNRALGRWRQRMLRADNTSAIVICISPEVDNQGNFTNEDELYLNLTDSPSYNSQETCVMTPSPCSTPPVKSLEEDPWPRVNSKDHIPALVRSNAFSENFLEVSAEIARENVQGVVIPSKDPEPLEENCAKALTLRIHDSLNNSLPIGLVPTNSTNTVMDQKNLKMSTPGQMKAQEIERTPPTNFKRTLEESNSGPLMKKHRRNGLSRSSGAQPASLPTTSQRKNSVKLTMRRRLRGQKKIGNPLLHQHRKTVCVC

For the compound `c1ccc(CNCCNCc2ccccc2)cc1`, the Potency entry in assay [1], in assay [3] and in assay [4] was “inactive” throughout. Besides, the outcome in assay [2] was inactive.

On to `Cc1cc(=O)n(-c2ccccc2)n1C`, for which the Potency entry in assay [1], in assay [3], in assay [4] and in assay [5] was “inactive” in each case. In addition, the outcome in assay [2] was inactive.

Turning to `O=C(O)CCCCC(=O)O`, the Potency entry in assay [1], in assay [3] and in assay [5] was “inactive” each time. Further, in assay [2], the outcome was inactive.

For the compound `CC(C)NC[C@@H](O)COc1cccc2ccccc12`, the Potency entry in assay [1], in assay [6] and in assay [4] was “inactive” throughout. Further, in assay [2], the outcome was inactive.

Take `Clc1ccc2c(c1)CCc1cccnc1C2=C1CCNCC1`: the Potency result in assay [1], in assay [3] and in assay [4] was “inactive” each time. For the same compound, the outcome in assay [2] was inactive.

For the compound `CC(=O)[C@H]1CC[C@H]2[C@@H]3C[C@H](C)C4=CC(=O)CC[C@]4(C)[C@H]3[C@@H](O)C[C@]12C`, the Potency result in assay [1], in assay [3], in assay [4] and in assay [5] was “inactive” in each case. Further, in assay [2], the outcome was inactive.

In the case of `COc1c2occc2c(OC)c2c(=O)cc(C)oc12`, the Potency entry in assay [1], in assay [3], in assay [4] and in assay [5] was “inactive” in each case. Also, in assay [2], the outcome was inactive.

On to `OC[C@H]1O[C@H](O[C@]2(CCl)O[C@H](CCl)[C@@H](O)[C@@H]2O)[C@H](O)[C@@H](O)[C@H]1Cl`, for which the Potency entry in assay [1], in assay [3] and in assay [5] was “inactive” in each case. Further, the outcome in assay [2] was inactive.

As to `NC(CO)(CO)CO`, the Potency result in assay [1] and in assay [6] was “inactive” in each case. The result in assay [2] was inactive.

For the compound `CCN(CC)CCNC(=O)COc1ccc(Cl)cc1`, the Potency entry in assay [1], in assay [3], in assay [4] and in assay [5] was “inactive” each time. For the same compound, in assay [2], the outcome was inactive.

With `Cc1ccnc(NS(=O)(=O)c2ccc(N)cc2)n1`, the Potency result in assay [1], in assay [3] and in assay [4] was “inactive” each time. In addition, the outcome in assay [2] was inactive.

Regarding `C/C=C/c1ccc(OC)cc1`, the Potency result in assay [1], in assay [3], in assay [4] and in assay [5] was “inactive” throughout. Besides, the outcome in assay [2] was inactive.

Take `CCCCCCCCCCCCCCCC[N+](C)(C)CCN(Cc1ccc(OC)cc1)c1ncccn1`: the Potency result in assay [1], in assay [7] and in assay [4] was “inactive” throughout. In addition, the result in assay [2] was inactive.

Turning to `CC(C)(C)NC(=O)[C@@H]1CN(Cc2cccnc2)CCN1C[C@@H](O)C[C@@H](Cc1ccccc1)C(=O)N[C@H]1c2ccccc2C[C@H]1O`, the Potency entry in assay [1], in assay [3], in assay [4] and in assay [5] was “inactive” throughout. The outcome in assay [2] was inactive.

As for `Cc1ccc(Nc2c(F)cccc2Cl)c(CC(=O)O)c1`, the Potency result in assay [1], in assay [3] and in assay [5] was “inactive” in each case. Also, the result in assay [2] was inactive.

Regarding `CCN1CCCC1=O`, the Potency entry in assay [1] and in assay [6] was “inactive” in each case. Besides, in assay [2], the outcome was inactive.

As for `COc1ccc(C2C(=O)c3ccccc3C2=O)cc1`, the Potency result in assay [1], in assay [3] and in assay [4] was “inactive” in each case. Besides, the outcome in assay [2] was inactive.

As to `C[C@H](CCC(=O)O)[C@H]1CC[C@H]2[C@@H]3C(=O)C[C@@H]4CC(=O)CC[C@]4(C)[C@H]3CC(=O)[C@]12C`, the Potency result in assay [1], in assay [6] and in assay [4] was “inactive” throughout. Moreover, the outcome in assay [2] was inactive.

Consider `CC(=O)OCC(=O)NCCCOc1cccc(CN2CCCCC2)c1`, for which the Potency result in assay [1], in assay [6] and in assay [4] was “inactive” throughout. Moreover, the result in assay [2] was inactive.

In the case of `CN(C)CC/C=C1\c2ccccc2Sc2ccc(Cl)cc21`, the Potency entry in assay [1] and in assay [3] was “inactive” throughout. In assay [2], the result was inactive. Also, in assay [5], the Potency is 12.6 µM (active).

Consider `CC(=O)OCC(=O)[C@@]1(O)[C@H](C)C[C@H]2[C@@H]3CCC4=CC(=O)C=C[C@]4(C)[C@@]3(F)[C@@H](O)C[C@@]21C`, for which the Potency result in assay [1], in assay [3], in assay [4] and in assay [5] was “inactive” throughout. In addition, in assay [2], the outcome was inactive.

In the case of `CCCCCC=CCC=CCCCCCCCC(=O)OCC`, the Potency result in assay [1], in assay [3], in assay [4] and in assay [5] was “inactive” throughout. The outcome in assay [2] was inactive.

Turning to `N[C@H](Cc1c[nH]c2ccccc12)C(=O)O`, the Potency entry in assay [1], in assay [3], in assay [4] and in assay [5] was “inactive” each time. Besides, the outcome in assay [2] was inactive.

On to `Cc1cc(N)c2cc(NC(=O)Nc3ccc4nc(C)cc(N)c4c3)ccc2n1`, for which the Potency result in assay [1], in assay [6] and in assay [4] was “inactive” in each case. In addition, in assay [2], the result was inactive.

`NC[C@H]1O[C@H](O[C@H]2[C@H](O)[C@@H](O[C@H]3O[C@H](CO)[C@@H](O)[C@H](N)[C@H]3O)[C@H](N)C[C@@H]2N)[C@H](N)[C@@H](O)[C@@H]1O`: the Potency result in assay [1], in assay [3] and in assay [5] was “inactive” throughout. Besides, in assay [2], the outcome was inactive.

In the case of `C[C@H]1[C@H](NC(=O)/C(=N/OC(C)(C)C(=O)O)c2csc(N)n2)C(=O)N1S(=O)(=O)O` (stereo in doubt), the Potency entry in assay [1], in assay [6] and in assay [5] was “inactive” throughout. Further, the result in assay [2] was inactive.

As to `C[C@]12CC[C@@H]3c4ccc(O)cc4CC[C@H]3[C@@H]1C[C@@H](O)[C@@H]2O`, the Potency entry in assay [1], in assay [6], in assay [4] and in assay [5] was “inactive” throughout. The result in assay [2] was inactive.

Regarding `NCCc1ccn[nH]1`, the Potency entry in assay [1], in assay [4] and in assay [5] was “inactive” throughout. The outcome in assay [2] was inactive.

`COc1c(C)c2c(c(O)c1C/C=C(\C)CCC(=O)O)C(=O)OC2`: the Potency entry in assay [1], in assay [6] and in assay [4] was “inactive” in each case. Further, the result in assay [2] was inactive.

Consider `COc1cccc2c1C(=O)c1c(O)c3c(c(O)c1C2=O)C[C@@](O)(C(C)=O)C[C@@H]3O[C@H]1C[C@H](N)[C@H](O)[C@H](C)O1`, for which the Potency result in assay [1] and in assay [4] was “inactive” throughout. For the same compound, the outcome in assay [2] was inactive. For the same compound, the Potency in assay [5] is 1.58 µM (active).

For the compound `Cc1ccccc1C(=O)Nc1ccc(C(=O)N2CCCC(N(C)C)c3ccccc32)cc1` (configuration not stated), the Potency entry in assay [1], in assay [6] and in assay [4] was “inactive” in each case. For the same compound, in assay [2], the result was inactive.
